This note sets out measurements from PubChem BioAssay (NCATS).

Test [1] can be described thus: AP1 Signaling Pathway (AID 357). Further: on the % scale 0 is the no-effect control and ±100 the full control effect. Particulars: ME-180 AP-1-bla reporter, EGF-induced, beta-lactamase ratio, 5 h. The gist of the method: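 Read-out was the 460nm/530nm emission ratio (excitation 405nm) after CCF4 loading for 2.5 hours at room temperature. Cells carried an AP-1-driven beta-lactamase reporter, were stimulated with EC50 EGF plus compound for 5 hours, and AC50 values came from titrations.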

Test [2] addresses Cytochrome P450 1A2 (Homo sapiens) (UniProt P05177). As to the kind of experiment: p450-cyp1a2 (AID 410; calls by dose curve; further: potency means the concentration at half of the fitted maximal effect;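 on activity change, negative = inhibition: -100% = full effect of reference inhibitor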). Particulars: recombinant CYP1A2, luciferin-ME demethylation, luminescence; series mostly up to 57 µM. The gist of the method: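 O-Demethylation of luciferin 6' methyl ether by human CYP1A2 is monitored as luciferase luminescence. Substrate sits at Km (100uM); enzyme is 20nM. Values are scaled to 57 uM furafylline as maximal inhibition.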

Test [3] can be described thus: NFAT Signaling Pathway (AID 444).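 Further: carbachol stimulus at about its EC50 of 1 µM final; on the % scale 0 is the no-effect control and ±100 the full control effect.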 The following applies: Jurkat NFAT-bla M1, carbachol, beta-lactamase ratio, 5 h. A digest of the protocol: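 Jurkat cells carrying an NFAT-driven β-lactamase reporter and co-transfected muscarinic M1 receptor were treated with compound plus carbachol (1 uM final, an EC50 level) for 5 h at 37 °C. CCF4 loading followed for 1 h at RT; 460/530 nm ratio gave %activity.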

A short description of test [4]: Stat Signaling Pathway (AID 446).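 Further: ME-180 cervical cancer cells given 40 pM IL-6 alongside compound; SIE-controlled beta-lactamase reporter measured as 460/530 nm FRET emission ratio; on the % scale 0 is the no-effect control and ±100 the full control effect.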 The following applies: ME-180 (cervical carcinoma) SIE beta-lactamase reporter, IL-6 stimulated, 5 h; series mostly up to 17.2 µM. The gist of the method:
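Overnight-plated ME-180 cells bearing a STAT Inducible Element beta-lactamase reporter; 5 h co-exposure to compound and 40 pM IL-6; values normalized to 300 pM IL-6 and 125 nM JAK inhibitor controls.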

In test [5] the target is Glucocorticoid receptor (Homo sapiens) (UniProt P04150). The test is described as follows: GR-GFP Redistribution (AID 450;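 active means compounds whose dose series gives a full or clear partial fitted curve of increased nuclear translocation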; further: potency means the concentration at half of the fitted maximal effect). The following applies: U2OS GR-GFP nuclear translocation, laser cytometry, 2 h.
For test [6] the target is unchanged. The test is described as follows: GR-EFC Redistribution (AID 451; calls by dose curve; further: potency means the concentration at half of the fitted maximal effect). Particulars: CHO-K1 GR-EFC translocation, beta-gal luminescence, 2 h. The gist of the method: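 CHO-K1 cells stably expressing nuclear-localized β-gal enzyme acceptor and GR fused C-terminally to the enzyme donor fragment; ligand-driven nuclear translocation restores β-gal by complementation. Compounds titrated up to 46 uM final, 2 h at 37 °C; luminescence read.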

Test [7] has as its target Mitogen-activated protein kinase 10 (Mus musculus) (UniProt Q61831). The test is described as follows: JNK3 AlphaScreen Assay (AID 530).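 Further: kinase came from lysate of stimulated human HepG2 cells; on the % scale 0 is the no-effect control and ±100 the full control effect.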 Particulars: JNK3 lysate, c-Jun phosphorylation; series mostly up to 57.1 µM. A digest of the protocol: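 Phosphorylation of biotinylated GST-cJun(1-79) at Ser73 is measured by AlphaScreen proximity luminescence. Enzyme is JNK3 in HepG2 lysates activated with interleukin-1beta and tumor necrosis factor alpha; ATP is 10 uM final.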
(Alpha assays give light when donor and acceptor beads are brought close together.)

“And” between values parts separate entries of the source, which are not always exact repeats. Equal entries are not always repeated. Unmarked numbers belong to inactive results. Results filed as inconclusive are left out. The source made the active and inactive calls. Unless noted, the call rests on the fitted dose curve; in most records, active means well fitted curve in either direction with a large enough effect (not every such curve was filed as active); inconclusive means small, poorly fitted or top-dose-only effect, or another doubt; inactive means flat fitted curve, though single readings scatter.

Chain of Cytochrome P450 1A2 (Homo sapiens) (P05177 whole entry, looked up): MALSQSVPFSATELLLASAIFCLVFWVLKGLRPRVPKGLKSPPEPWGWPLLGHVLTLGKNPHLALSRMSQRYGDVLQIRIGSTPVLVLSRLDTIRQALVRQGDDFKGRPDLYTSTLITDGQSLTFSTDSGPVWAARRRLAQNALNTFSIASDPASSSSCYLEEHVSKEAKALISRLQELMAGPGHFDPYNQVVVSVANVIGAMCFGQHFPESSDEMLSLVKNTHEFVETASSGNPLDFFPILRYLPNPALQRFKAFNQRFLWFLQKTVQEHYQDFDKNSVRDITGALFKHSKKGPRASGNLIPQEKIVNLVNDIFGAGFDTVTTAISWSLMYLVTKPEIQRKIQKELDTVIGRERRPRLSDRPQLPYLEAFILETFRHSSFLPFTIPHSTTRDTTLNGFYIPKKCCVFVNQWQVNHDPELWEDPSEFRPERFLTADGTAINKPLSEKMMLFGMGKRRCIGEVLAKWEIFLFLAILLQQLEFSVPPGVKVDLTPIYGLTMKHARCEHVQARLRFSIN
Chain of Glucocorticoid receptor (Homo sapiens) (P04150 whole entry, looked up, the tested form may be a part): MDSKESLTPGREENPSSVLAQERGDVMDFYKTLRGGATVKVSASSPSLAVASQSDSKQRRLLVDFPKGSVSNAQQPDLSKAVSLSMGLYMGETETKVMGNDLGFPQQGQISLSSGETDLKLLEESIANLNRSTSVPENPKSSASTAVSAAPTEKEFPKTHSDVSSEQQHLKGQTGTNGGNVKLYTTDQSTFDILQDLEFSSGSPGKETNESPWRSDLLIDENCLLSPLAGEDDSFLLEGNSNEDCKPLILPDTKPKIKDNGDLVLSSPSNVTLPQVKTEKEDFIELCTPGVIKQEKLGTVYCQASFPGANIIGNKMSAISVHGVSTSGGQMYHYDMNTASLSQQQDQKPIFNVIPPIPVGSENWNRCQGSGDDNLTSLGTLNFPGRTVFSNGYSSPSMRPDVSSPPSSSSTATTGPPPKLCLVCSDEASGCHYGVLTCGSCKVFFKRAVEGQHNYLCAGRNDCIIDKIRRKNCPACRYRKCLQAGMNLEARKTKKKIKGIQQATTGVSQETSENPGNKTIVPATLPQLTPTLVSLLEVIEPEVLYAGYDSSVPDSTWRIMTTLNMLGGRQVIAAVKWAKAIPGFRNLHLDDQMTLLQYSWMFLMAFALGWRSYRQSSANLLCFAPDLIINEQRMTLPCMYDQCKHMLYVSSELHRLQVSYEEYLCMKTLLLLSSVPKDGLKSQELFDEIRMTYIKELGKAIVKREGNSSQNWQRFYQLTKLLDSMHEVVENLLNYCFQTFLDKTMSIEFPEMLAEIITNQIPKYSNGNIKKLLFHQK

Take `CC(=O)Nc1nnc(S(N)(=O)=O)s1`: the activity change, negative = inhibition in test [1] (at 17.2 µM (top of the series)) was 2.87%; in test [1] (at 38 µM (top of the series)), 2.53%; in test [3] (at 17.2 µM (top of the series)), -0.673% and -9.62%; in test [3] (at 38 µM (top of the series)), 2.29%. The Potency entry in test [2] and in test [7] was “inactive” throughout. Also, the outcome in test [4] was inactive. Besides, the Potency in test [5] was > 46 µM and > 20.6 µM; in test [6], > 46 µM and > 20.6 µM.
`O=C1NCN(c2ccccc2)C12CCN(CCCC(c1ccc(F)cc1)c1ccc(F)cc1)CC2`: the results for the activity change, negative = inhibition in test [1] (at 17.2 µM (top of the series)) and in test [1] (at 38 µM (top of the series)) were -2.84% and 1.17%, respectively. Also, the Potency in test [2] was 12.6 µM (active); in test [5], > 46 µM and > 20.6 µM; in test [6] it was > 46 µM and > 20.6 µM. Besides, the compound was called inactive in test [4]. For the same compound, the Potency result in test [7] is “inactive”.
`NC(N)=NC(=O)Cc1c(Cl)cccc1Cl`: the activity change, negative = inhibition was 3.24% in test [1] (at 17.2 µM (top of the series)), 6.16% in test [1] (at 38 µM (top of the series)), 3.14% in test [3] (at 17.2 µM (top of the series)) and 2.06% in test [3] (at 38 µM (top of the series)). Moreover, the Potency result in test [2] and in test [7] was “inactive” throughout. Further, the compound was classed as inactive in test [4]. The Potency in test [5] is > 46 µM and > 20.6 µM; in test [6], > 46 µM and > 20.6 µM.
Take `O=C(CCNNC(=O)c1ccncc1)NCc1ccccc1`: the activity change, negative = inhibition in test [1] (at 17.2 µM (top of the series)) was -5.47% and 0.412%; in test [1] (at 38 µM (top of the series)) it was 1.11%; in test [3] (at 17.2 µM (top of the series)), -23.8% and -5.87%; in test [3] (at 38 µM (top of the series)), 4.78%. Also, the Potency in test [2] is 31.6 µM (active) and 12.6 µM (active); in test [5], > 46 µM and > 20.6 µM; in test [6] it was > 46 µM and > 20.6 µM. Besides, the outcome in test [4] was inactive. Further, the Potency result in test [7] is “inactive”.
As to `Brc1c(NC2=NCCN2)ccc2nccnc12`, the activity change, negative = inhibition in test [1] (at 17.2 µM (top of the series)) is -0.374%; in test [1] (at 38 µM (top of the series)) it was 6.19%; in test [3] (at 17.2 µM (top of the series)), 15.8%; in test [3] (at 38 µM (top of the series)), 1.97%. Besides, the Potency entry in test [2] and in test [7] was “inactive” in each case. The result in test [4] was inactive. Moreover, the Potency in test [5] is > 46 µM and > 20.6 µM; in test [6], > 46 µM.
Regarding `Cc1ccc(S(=O)(=O)NC(=O)NN2CCCCCC2)cc1`, the activity change, negative = inhibition in test [1] (at 17.2 µM (top of the series)) was -5.47% and 3%; in test [1] (at 38 µM (top of the series)), 4.52%; in test [3] (at 17.2 µM (top of the series)), -5.82% and -2.02%; in test [3] (at 38 µM (top of the series)), -9.25%. In test [4], the compound was called inactive. In addition, the Potency in test [5] is > 46 µM and > 20.6 µM; in test [6] it was > 46 µM and > 20.6 µM. Moreover, the Potency entry in test [7] is “inactive”.
Consider `Cc1nc2ccccn2c(=O)c1CCN1CCC(C(=O)c2ccc(F)cc2)CC1`, for which the activity change, negative = inhibition in test [1] (at 17.2 µM (top of the series)) is -5.86%; in test [1] (at 38 µM (top of the series)), 5.6%. Also, in test [2], the Potency entry is “inactive”. The call in test [4] was inactive. Also, the Potency was > 46 µM and > 20.6 µM in test [5]; > 46 µM in test [6].
On to `CCN(CC)CCOCCOC(=O)C1(c2ccccc2)CCCC1`, for which the activity change, negative = inhibition in test [1] (at 17.2 µM (top of the series)) is -7.4%; in test [1] (at 38 µM (top of the series)) it was 16.3%. Also, the Potency in test [2] is 12.6 µM (active); in test [5] it was > 46 µM and > 20.6 µM; in test [6] it was > 46 µM and > 20.6 µM. For the same compound, the call in test [4] was inactive. Besides, in test [7], the Potency entry is “inactive”.
`CN(C)CC/C=C1\c2ccccc2COc2ccccc21`: the activity change, negative = inhibition in test [1] (at 17.2 µM (top of the series)) is 22.2%; in test [1] (at 38 µM (top of the series)), 23.8%; in test [3] (at 17.2 µM (top of the series)) it was -44.9% (active). Besides, the Potency in test [2] was 12.6 µM (active) and 5.01 µM (active) and 15.8 µM (active); in test [5], > 46 µM and > 20.6 µM; in test [6], > 46 µM and > 20.6 µM. The call in test [4] was inactive. Further, in test [7], the Potency entry is “inactive”.
In the case of `FC(F)(F)c1ccccc1-n1ccnc1`, the activity change, negative = inhibition in test [1] (at 38 µM (top of the series)) is 7.15%; in test [3] (at 38 µM (top of the series)), -3.5%. Moreover, the Potency in test [2] is 2.51 µM (active) and 251 nM (active); in test [5] it was > 46 µM; in test [6], > 46 µM. In addition, the compound was called inactive in test [4]. Further, the Potency result in test [7] was “inactive”.
On to `O=C1CC2(CCCC2)CC(=O)N1CCCCN1CCN(c2ncccn2)CC1`, for which the activity change, negative = inhibition in test [1] (at 17.2 µM (top of the series)) was -0.287%; in test [1] (at 38 µM (top of the series)), -2.42%; in test [3] (at 17.2 µM (top of the series)) it was -9.19%. In addition, the call in test [4] was inactive. Further, the Potency result in test [7] was “inactive”.
As to `CN(C)C(=O)Oc1ccc[n+](C)c1`, the activity change, negative = inhibition in test [1] (at 17.2 µM (top of the series)) was 8.22%; in test [1] (at 38 µM (top of the series)) it was 9.9%; in test [3] (at 17.2 µM (top of the series)) it was 4.78%; in test [3] (at 38 µM (top of the series)), 12%. Moreover, the Potency entry in test [2] and in test [7] was “inactive” in each case. Moreover, the call in test [4] was inactive. Further, the Potency in test [5] was > 46 µM and > 20.6 µM; in test [6] it was > 46 µM.
As for `CCN(CC)CCNC(=O)c1ccc(NC(C)=O)cc1`, the activity change, negative = inhibition was -5.32% in test [1] (at 17.2 µM (top of the series)), 9.43% in test [1] (at 38 µM (top of the series)), -13.8% in test [3] (at 17.2 µM (top of the series)) and -8.68% in test [3] (at 38 µM (top of the series)). Also, the Potency entry in test [2] was “inactive”. Besides, the compound was classed as inactive in test [4]. Moreover, the Potency is > 46 µM and > 20.6 µM in test [5]; > 46 µM in test [6].
For the compound `CN(C)CCOC(=O)COc1ccc(Cl)cc1`, the activity change, negative = inhibition in test [1] (at 17.2 µM (top of the series)) is 0.605%; in test [1] (at 38 µM (top of the series)), -0.251%; in test [3] (at 17.2 µM (top of the series)), 0.868%; in test [3] (at 38 µM (top of the series)), 7.1%. The Potency in test [2] was 15.8 µM (active) and 10 µM (active); in test [5], > 46 µM and > 20.6 µM; in test [6], > 46 µM and > 20.6 µM. Moreover, the outcome in test [4] was inactive. In test [7], the Potency result was “inactive”.
Regarding `NCCCNCCSP(=O)(O)O`, the activity change, negative = inhibition was 11.2% in test [1] (at 38 µM (top of the series)) and -0.295% in test [3] (at 38 µM (top of the series)). Moreover, the Potency result in test [2] and in test [7] was “inactive” each time. For the same compound, in test [4], the compound was called inactive. The Potency in test [5] and in test [6] was > 46 µM throughout.
